# According to PubChem BioAssay (NCI):
# The panel holds about 83,000 compounds, 20% with a hit somewhere; the sample as a whole holds those more often.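 Interpretation: 100, growth as untreated; towards 0, rising growth inhibition; 0, no net growth; 0 to -100, cell death. Compounds scoring below 10 were considered active.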 Values without a mark were called inactive. Calls of active or inactive are those of the source.
# System: SK-MEL-2 melanoma
# Experiment: NCI-60 one-dose screen, 48 h (100 = growth as untreated, 0 = no growth, -100 = all killed)
# Conditions: 10 µM unless noted
# Description: Growth inhibition of the SK-MEL-2 human tumor cell line is measured as a screen for anti-cancer activity. Cells are grown in 96 well plates and exposed to the test compound for 48 hours. Compounds are tested at a single concentration, which is 10^-5 M for most compounds. The reported endpoint is percent growth (GI% or GIPRCNT), where numbers from 0 - 100% represent growth inhibition, and numbers from -100% - 0 represent cell death. For example, a value of 40 represents 60% growth inhibition. A value of 0 means no net growth occurred over the course of the experiment. A value of -40 indicates 40% of cells at the beginning of the experiment died by the end of the experiment. A value of -100 means all cells are dead at the end of the experiment.
# NCI-60 Human Tumor Cell Lines Screen was performed using the standard one-dose NCI protocol, which is described in more detail at https://dtp.cancer.gov/discovery_development/nci-60/default.htm.
# Compounds with GIPRCNT values below 10 were considered active. Activity score was based on GIPRCNT using the following formula: […]
# Score is 0 for GIPRCNT values of 100 or above, 50 for GIPRCNT values of 0, and 100 for GIPRCNT values of -100.
row,Structure (SMILES),growth
1,CC(=O)O[C@H]1C(=O)[C@@]2(C)[C@H]([C@H](OC(=O)c3ccccc3)[C@]3(O)C[C@H](OC(=O)[C@H](OC(=O)CCC(=O)OC4CCC(S/N=C(N)/N=C(\N)N(C)C)CC4)[C@@H](NC(=O)c4ccccc4)c4ccccc4)C(C)=C1C3(C)C)[C@]1(OC(C)=O)CO[C@@H]1C[C@@H]2O (stereo not given in full),12.8%
2,Oc1cccc(-c2nc(N3CCOCC3)c3c4c(sc3n2)CCCC4)c1,71.3%
3,C=C1C(=O)O[C@H]2[C@H]1CC/C(C=Nc1ccc(C(F)(F)F)cc1N)=C\CC[C@@]1(C)O[C@@H]21,-18.3% (active)
4,COc1cccc(Nc2nc(SC)nc(-c3cccc([N+](=O)[O-])c3)c2C#N)c1,96.3%
5,O=C1CC(=NCC(=O)n2c(-c3ccccc3)nc3ccccc32)NN1,98.7%
6,CC1=CC(=NN=c2cc(C)n([O-])c(C)c2)C=C(C)[N+]1=O,84.7%
7,CC1=C[C@H]2c3c(c(O)c(O)c4oc5c(C)cccc5c(=O)c34)[C@H](c3cc(O)c(O)c4oc5c(C)cccc5c(=O)c34)[C@H]2C(C)(C)C1,20.9%
8,COc1ccc(-c2cc(-c3ccc(Nc4ccnc5cc(Cl)ccc45)cc3)nc(N3CCOCC3)n2)cc1,90.3%
9,COc1ccc(/C=C/c2nc(-c3n[nH]c(=O)n3-c3ccccc3)c3ccccc3n2)cc1,99.2%
10,CCNC(=O)Oc1ccc(/C(=C(\C)c2ccc(Cl)cc2)c2ccc(OCCN3CCCCC3)cc2)cc1,62.9%
11,Cn1cccc1-c1nc2c3c(ccc2[nH]1)C(=O)c1ccccc1C3=O,91.4%
12,O=C1Nc2c(ccc(Cl)c2Cl)/C1=C\c1ccc(C(F)(F)F)cc1,91.4%
13,C=C(C)C1CC(O)C2(C)CCCC3C2C1CC(C)C3(C)CC/C(C)=C/C(O)C1CCC(=O)c2c(OC)cc(OC)cc21 (stereo not given),65.8%
14,CC(C)C1=C[C@@]23CC[C@@H]4[C@](C)(CCC[C@@]4(C)C(=O)N4CCCNCC4)[C@H]2C[C@@H]1[C@H]1C(=O)CCC(=O)[C@H]13,103%
15,COc1ccc(-c2cc(NC(=O)Nc3ccc4ncsc4c3)no2)cc1,112%
16,Cc1ccccc1COc1ccc(-c2onc(C)c2-c2ccc(Cl)cc2)cc1,37.1%
17,Cc1nn(-c2ccc(F)cc2)c2ncnc(Nc3ccc(NC(=O)Nc4ccc(Cl)c(C(F)(F)F)c4)cc3)c12,-7.22% (active)
18,CCCCn1c(-c2ccc(C(=O)O/N=C(\N)c3ccc4c(c3)OCO4)cc2)nc(-c2ccccc2)c1-c1ccccc1,84.9%
19,Cn1cc(C(=O)c2nc(-c3c[nH]c4ccc(F)cc34)no2)c2cc(F)ccc21,98.1%
20,COc1ccc(-c2nc3ccc(-c4nc5ccc(N6CCN(c7ccncc7)CC6)cc5[nH]4)cc3[nH]2)cc1OC,-17% (active)

row,Structure (SMILES),growth
1,CC1CCNC(C)C1 (stereo not given),112%
2,Cc1cc(N[C@@H]2CCC[C@H](Nc3ccnc4cc(Cl)ccc34)C2)nc(N2CCCCCC2)n1,-75.7% (active)
3,COc1ccc(CN2c3ccccc3Sc3ccccc32)cc1O,8.98% (active)
4,CC(C)n1c(/C=C/[C@@H](O)C[C@@H](O)CC(=O)O)c(-c2ccc(F)cc2)c2ccccc21,15%
5,Cc1cc(N2CCCC2)nc(NC2CCCC(Nc3ccnc4cc(Cl)ccc34)C2)n1 (stereo not given),-87.5% (active)
6,COc1ccc(-c2cc(C(=O)N=Nc3c(O)[nH]c4ccc(Br)cc34)no2)cc1,97.6%
7,O=C(CN1CCCCC1)Nc1ccc2oc(=O)ccc2c1,96.8%
8,Cc1ccc(NC(=O)C2CCC(CN3CCN(C)CC3)CC2)cc1Nc1nccc(-c2cccnc2)n1 (stereo not given),112%
9,COc1ccc(/C=C(\C#N)C(=O)Nc2cccc(Nc3nc(SC)nc(-c4cccc([N+](=O)[O-])c4)c3C#N)c2)cc1OC,113%
10,CC1=C/C(=C(\c2ccc(N(C)C)cc2)c2ccc([N+](C)(C)C)cc2)C=CC1=[N+](C)C,110%
11,COc1ccc2c(c1)O/C(=C\c1cccc(OCC(=O)Nc3nc4c(s3)CCCC4)c1)C2=O,82.5%
12,O=c1nc2oc3ccc4ccccc4c3cc-2s1,31.9%
13,CCCOc1ccc2nc(NC(=O)OC)[nH]c2c1,-1.33% (active)
14,O=c1c2c3c(sc2nc(N/N=C/c2cn(-c4ccccc4)nc2-c2ccc(Cl)cc2)n1Cc1ccccc1)CCCC3,103%
15,CSc1ccc(SC2c3ccc(C)cc3Oc3nc(N)c(C#N)c(N)c32)cc1 (stereo not given),-58.9% (active)
16,O=C1c2cc3c(cc2-c2c1c1ccc(F)cc1c(=O)n2C[C@H](O)[C@H](O)[C@H](O)CO)OCO3,-33.4% (active)
17,O=C(/C=C/C=C/c1ccc2c(c1)OCO2)N/N=C\c1ccc(O)cc1O,52.8%
18,O=C(Nc1ccccc1Cl)c1ccc(NC2=C(Cl)C(=O)N(C3CCCCC3)C2=O)cc1,104% [30 µM]
19,CN(C)CCN1C(=O)c2cccc3c(N)ccc(c23)C1=O,19.6%
20,COc1cc(C2CC(=O)c3ccccc3N2)cc(OC)c1OC (stereo not given),74.3%
